This is a sample that favours compounds with a hit; in the whole collection about 14% have one here.
Sm TGR block = qHTS Assay for the Inhibitors of Schistosoma Mansoni Peroxiredoxins. Potency, µM (top dose mostly 114 µM), inactives show top-dose activity change, negative = inhibition, hits mostly inhibitors. AID 485364, 2010. Schistosoma mansoni thioredoxin glutathione reductase (TGR), Q962Y6. purified TGR, DTNB reduction, TNB absorbance 405 nm. hit rate 3% among 360,000; further: potency means the concentration at half of the fitted maximal effect; nearly all actives have a fitted effect of over 60% in size
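First, TGR (20 nM dispensed) and NADPH were mixed with compound. Second, a 15 min room-temperature incubation followed. Third, further NADPH and then DTNB were added to start the reaction. Finally, TNB absorbance was monitored kinetically.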
Pf growth 96h = Primary qHTS for delayed death inhibitors of the malarial parasite plastid, 96 hour incubation | Potency, µM (titrated, usually from 28.7 µM), inactives show top-dose activity change, negative = inhibition, hits mostly inhibitors | P. falciparum luciferase reporter growth, 96 h | hit rate 6.9% among 320,000 | AID 504834, 2011; further: potency means the concentration at half of the fitted maximal effect
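P. falciparum expressing integrated firefly luciferase, in erythrocytes at 2% hematocrit, 0.05% parasitemia, incubated with compounds 96 h at 37 C, 5% CO2. Growth inhibition read as loss of luminescence; two-generation exposure targets delayed-death apicoplast inhibitors.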
FBPA Giardia inh = qHTS Assay for Inhibitors of Fructose-1,6-bisphosphate Aldolase from Giardia Lamblia; hit rate 0.71% among 290,000; A8B2U2; Potency, µM (titrated, usually from 59.6 µM), for the others: at the top dose activity, negative = inhibition, usual class: inhibitors; purified Giardia FBPA; further: potency means the concentration at half of the fitted maximal effect; nearly all actives have a fitted effect of over 55% in size
Target sequence (A8B2U2 whole entry, looked up): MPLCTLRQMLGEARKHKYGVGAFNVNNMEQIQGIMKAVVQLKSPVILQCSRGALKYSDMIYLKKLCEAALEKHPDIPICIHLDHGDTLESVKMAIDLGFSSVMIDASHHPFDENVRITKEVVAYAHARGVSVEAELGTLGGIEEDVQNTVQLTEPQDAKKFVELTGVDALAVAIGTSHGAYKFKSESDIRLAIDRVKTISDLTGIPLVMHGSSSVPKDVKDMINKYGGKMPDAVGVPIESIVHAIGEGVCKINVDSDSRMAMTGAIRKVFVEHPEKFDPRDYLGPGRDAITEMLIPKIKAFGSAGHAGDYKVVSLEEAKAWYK
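40 nM FBPA preincubated 10 min at RT with compound (up to 57.5 uM final), then substrate plus GAPDH/TPI/NAD/arsenate coupling and diaphorase/resazurin added. Fluorescence read after 20 min at RT, 525/598 nm.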
HCMV antiviral = qHTS Assay for inhibitors of the human cytomegalovirus (HCMV); hit rate 4.5% among 410,000; HFF cells, HCMV-luciferase reporter, 72 h; hits give low values; activity change, negative = inhibition, % at 57.5 µM; in the data active means activity change below about -60%; inconclusive means no clear call, values can overlap the other calls; inactive means above about -39%
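Two-dose cell screen: HFF monolayers treated with compounds and infected with luciferase-expressing HCMV at 1 PFU/cell, 72 h at 37C, then lysed for luciferase measurement.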
Pf growth 48h = Primary qHTS for delayed death inhibitors of the malarial parasite plastid, 48 hour incubation; AID 504832, 2011; hit rate 5.9% among 310,000; P. falciparum luciferase growth in erythrocytes, 48 h; Potency, µM (doses to about 28.7 µM), inactives show at the top dose activity change, negative = inhibition, actives largely listed as inhibitors; further: potency means the concentration at half of the fitted maximal effect
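Luciferase-expressing P. falciparum in infected erythrocytes (2% hematocrit, 0.1% parasitemia final) in RPMI 1640/0.5% Albumax were exposed to compound for 48 hours at 37 C, 5% CO2; growth read as luminescence.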
Active calls of the source: *; ? = inconclusive; · = not tested or not shown; ! = a repeat was not active; [ ] = another dose, or the depositor's remark. Unless noted, the call rests on the fitted dose curve; in most records, active means well fitted curve in the direction sought with a large enough effect; inconclusive means small, poorly fitted or top-dose-only effect, or another doubt; inactive means no such curve, though single readings can be large; an effect the other way counts as inactive or inconclusive. On the % scale 0 is the no-effect control and ±100 the full control effect.

SMILES | Sm TGR block | Pf growth 96h | FBPA Giardia inh | HCMV antiviral | Pf growth 48h
CCOC(=O)Nc1ccc2c(c1)N(C(=O)CN(C)C)c1ccccc1CC2 | 26.7% | 10.4µM* | ? | ? | -7.2%
CCOC(=O)CSc1nc2c(sc3ccc([N+](=O)[O-])cc32)c(=O)n1Cc1ccco1 | ? | 32.7% | 3.0% | -36.7 | 6.57µM*
CN(C)c1ccc(/C=C/c2cccc[n+]2[O-])cc1 | 0.9% | 248.9% | -11.1% | 135.2 | 147.9%
COc1cc(CNc2ccc(O)cc2)cc(Br)c1OCc1ccccc1F | -31.7% | ? | 15.8µM* | · | ?
CCc1cc(CNC(=O)CC2C(=O)NCCN2Cc2c(F)cccc2Cl)on1 (centres undefined) | 94.9% | ? | 1.1% | -29.1 | 4.3%
Cc1ccc(C)c(NC(=O)CN(C)C(=O)CSC(C)C(=O)Nc2cc(C)on2)c1 (centres undefined) | 2.5% | 40.3% | · | 9.0 | 65.3%
CCn1cc(C(=O)O)c(=O)c2cc(F)c(N3CCN(C(=S)Nc4ccccc4OC)CC3)cc21 | -28.9% | -9.3% | -7.6% | -37.8 | ?
C[C@@H]1CN([C@@H](C)CO)C(=O)c2ccccc2-c2ccccc2CO[C@@H]1CN(C)S(=O)(=O)c1ccc(C(F)(F)F)cc1 | · | · | · | -0.1 | ·
CN(C(=O)CSc1nc2ccccc2o1)C1CCCCC1 | 4.6% | 137.1% | · | 28.2 | 196.8%
COc1ccc(Nc2nc(N)c3cc(OC)c(OC)cc3n2)cc1 | -0.3% | · | · | -35.9 | ·
CCOC(=O)c1sc(NC(=O)CSc2nnnn2-c2ccc(C)c(C)c2)nc1C | 8.4% | 2.33µM* | 4.9% | -7.0 | 24.2%
CCOc1ccccc1NS(=O)(=O)c1cccs1 | 5.6% | · | 14.1µM* | -9.3 | 9.9%
O=C(Cn1ncc2c([nH]c3ccccc32)c1=O)NCCCN1CCN(c2ccccc2)CC1 | 0.9% | 2.7% | -8.1% | 8.6 | -16.0%
O=C1C(Cc2cccc([N+](=O)[O-])c2)SC(=Nc2ccccc2)N1c1ccccc1 (centres undefined) | -0.2% | 7.38µM* | -6.7% | -13.7 | 8.28µM*
Cc1ccc(S(=O)(=O)N2CCC(=O)N([C@H](COCc3cccc(Cl)c3)Cc3ccccc3)CC2)cc1 | · | · | · | -6.0 | ·
Cc1cc(/C=C2/NC(=O)N(Cc3ccccc3F)C2=O)c(C)n1C | ? | 10.4µM* | -16.8% | -25.5 | 10.4µM*
COc1ccc(/C=C2\SC(=O)N(CCNC(=O)CN3C(=O)NC4(CCCC4)C3=O)C2=O)cc1 | 0.7% | 3.3% | · | -21.5 | 30.2%
COc1cc(Cn2c(-c3ccc(O)c(OC)c3)nc3ccccc32)ccc1O | -27.5% | 13.1µM* | -0.1% | 0.0 | 2.94µM*
CC(C)NC(=O)CC(c1ccccc1)c1cc(Br)ccc1O (centres undefined) | -0.2% | ? | 1.1% | -7.0 | ·
CCOC(=O)c1ccc2c(c1)nc(SCC(=O)c1cc3ccccc3o1)n2CC | 5.7% | ? | -4.6% | 66.9 | ·
CCC(C)C(=O)Nc1nnc(SCC(=O)NC(C)(C)C)s1 (centres undefined) | -4.1% | ? | 0.8% | -8.8 | 8.4%
CCn1c(C)cs/c1=N\C(=S)Nc1ccccc1C | 1.7% | ? | 1.2% | -5.4 | -0.1%
COc1ccc(CN2CCN(c3ncnc4scc(-c5ccc(F)cc5)c34)CC2)cc1 | 0.3% | 9.28µM* | 40.8% | 20.7 | ?
CC1CCC2C(=O)N3C(CCC(C)[C@@H]3c3ccc(Br)cc3)C(=O)N2C1c1ccc(Br)cc1 (some centres undefined) | · | · | -2.0%[12.9 µM] | · | ·
O=C1CC(c2ccccc2)CC(O)=C1C=NCc1ccncc1 (centres undefined) | -0.5% | 11.7µM* | 4.3% | -6.6 | 9.0%
SMILES | Sm TGR block | Pf growth 96h | FBPA Giardia inh | HCMV antiviral | Pf growth 48h
COc1cc(OC)c(C2CC(=O)N3CN(c4ccccc4C)CSC3=C2C#N)cc1OC (centres undefined) | 31.6µM* | 3.8% | 4.47µM* | 11.0 | ?
OC[C@@H](O)[C@@H](O)CCc1ccccc1 | · | · | 1.4% | · | ·
O=C(N/N=C1/CC2CCC1C2)c1cc2ccccc2cc1O (centres undefined) | 5.6% | 9.28µM* | · | 50.7 | ?
Cc1ccc(S(=O)(=O)Nc2ccc(NC(=O)CN3CCCCC3)c(Cl)c2)cc1 | -22.0% | · | 2.8% | -102.2* | -17.0%
CN(c1ccccc1)c1ccc(/C=C/[N+](=O)[O-])cc1 | -24.6% | 47.5% | -7.5% | -98.7* | ?
CCOC(=O)C1=C(C)OC(=CC=Cc2ccccc2)C1=O | · | · | · | -6.1 | ·
CC1CCCC(NC(=O)CCC(=O)N2CCOc3ccccc32)C1C (centres undefined) | -4.3% | 9.28µM* | · | -36.9 | 8.6%
CC(Sc1nnc2ccccn12)C(N)=O (centres undefined) | -5.7% | 18.5% | 3.7% | 24.5 | ?
Cn1c(=O)cc(SCC(=O)NCCC2=CCCCC2)c2ccc(Cl)cc21 | -0.1% | 14.7µM* | -0.4% | -6.2 | -7.3%
CCN(CC)CCNCC(O)(c1ccc(Cl)cc1)c1ccc(Cl)cc1 | -12.3% | 11.7µM* | 8.5% | -23.3 | ?
Cc1n[nH]c2c([N+](=O)[O-])c(=O)[nH]c(=O)n12 | · | · | · | -70.7* | ·
COc1cccc(CNC(=O)[C@H]2CCCN2C(=O)[C@H]2CCCN2C(=O)c2ccc(C)c(C)c2)c1 | · | · | · | -26.5 | ·
Cc1ccccc1OC1C=CC(c2ccccc2)OC1CO (centres undefined) | · | · | 1.7%[12.9 µM] | · | ·
COC(=O)c1ccc(/C=N/n2c(C)nc3ccccc3c2=O)cc1 | -1.2% | -1.8% | -1.5% | 13.6 | 35.8%
CN(C)S(=O)(=O)n1cc(/C=C(\NC(=O)c2ccccc2Cl)C(=O)NCCCn2ccnc2)c2ccccc21 | -6.5% | 1.1% | 22.2% | -105.1*! | ?
CC1(c2ccccc2)NC(=O)N(CC(=O)Nc2ccccc2N2CCCCC2)C1=O (centres undefined) | 1.7% | ? | · | 0.8 | -38.5%
COc1ccc2c(c1OC)C(=O)N1c3ccccc3C(=O)N(c3ccccc3F)C21 (centres undefined) | -10.1% | 11.7µM* | 3.6% | 3.1 | 10.4µM*
O=C(Nc1ccc(Cl)cc1)N1CC1 | · | · | · | -36.2 | ·
CNC(=O)C1Cc2c(-c3ccccc3Oc3ccccc3)ccnc2O1 (centres undefined) | · | · | · | -3.0 | ·
Cc1oc(-c2ccc(Cl)cc2)[n+]([O-])c1C | 50.1µM* | ? | 3.2% | 3.1 | 7.6%

Source: PubChem (National Center for Advancing Translational Sciences (NCATS))
